Some test systems named below: SR leukemia; RPMI-8226 leukemia; OVCAR-8 ovarian; OVCAR-5 ovarian; OVCAR-4 ovarian; SK-OV-3 ovarian; IGROV1 ovarian; OVCAR-3 ovarian; HS 578T breast; NCI/ADR-RES ovarian; T-47D breast; BT-549 breast; MDA-MB-435 melanoma; SW-620 colon; MCF7 breast; HCT-116 colon; HCC-2998 colon; KM12 colon; MDA-MB-468 breast.
Common to all, as to test: NCI-60 one-dose screen, 48 h (100 = growth as untreated, 0 = no growth, -100 = all killed)
Holding throughout (details): 10 µM unless noted

The record followed here is PubChem BioAssay (NCI).

The structures appear in SMILES notation. This is part of a sample that, as a whole, favours compounds with a hit. Of some 83,000 tested, about 20% had one in any assay.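 Single-dose data. Exposure time 48 hours. Values below 10 considered active.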 Unmarked numbers belong to inactive results. Calls of active or inactive are those of the source.

Turning to `O=C(Nc1cccc(-n2cnc3cc(-c4ccc(O)cc4)ccc32)c1)C1CC1`, the growth is 21.6% in the experiment on SR leukemia; 25.5% in the experiment on RPMI-8226 leukemia; 17.9% with OVCAR-8 ovarian; 41.2% in the experiment on OVCAR-5 ovarian; 49.6% in the experiment with OVCAR-4 ovarian; 35.5% in the experiment on SK-OV-3 ovarian. Also, the growth is 28.2% with IGROV1 ovarian; -2.16% (active) in the experiment on OVCAR-3 ovarian; 9.4% (active) with HS 578T breast; 24.8% with NCI/ADR-RES ovarian; 30.6% with T-47D breast; 30.8% with BT-549 breast. In addition, the growth in the experiment with MDA-MB-435 melanoma is -4.17% (active); in the experiment with SW-620 colon, 38.2%; with MCF7 breast, 24.9%; with HCT-116 colon, 9.12% (active); with HCC-2998 colon it was 28.4%; with KM12 colon, 0.14% (active). The growth in the experiment with MDA-MB-468 breast is 21%.
As for `O=C(CSc1nc2ccccc2c(=O)[nH]1)NCCN1CCCCC1`, the growth is 90.9% in the experiment with SR leukemia; 100% with RPMI-8226 leukemia; 97.7% in the experiment on OVCAR-8 ovarian; 94.2% with OVCAR-5 ovarian; 98.8% with OVCAR-4 ovarian; 107% in the experiment on SK-OV-3 ovarian. Moreover, the growth is 104% in the experiment on IGROV1 ovarian; 105% in the experiment with OVCAR-3 ovarian; 94.1% with HS 578T breast; 102% in the experiment on NCI/ADR-RES ovarian; 100% in the experiment on T-47D breast; 104% in the experiment on BT-549 breast. Besides, the growth was 95.1% with MDA-MB-435 melanoma; 97% in the experiment with SW-620 colon; 90.8% in the experiment on MCF7 breast; 104% with HCT-116 colon; 108% in the experiment with HCC-2998 colon; 98.3% with KM12 colon. Besides, the growth in the experiment on MDA-MB-468 breast was 96.9%.
In the case of `N/C(=N\N=C\c1ccc([N+](=O)[O-])cc1)c1c(N)nc(=S)[nH]c1-c1ccc(Cl)cc1Cl`, the growth in the experiment with SR leukemia was 76.9%; in the experiment with RPMI-8226 leukemia, 97.3%; in the experiment with OVCAR-8 ovarian, 98.4%; in the experiment on OVCAR-5 ovarian it was 111%; with OVCAR-4 ovarian, 111%; in the experiment with SK-OV-3 ovarian, 89.1%. The growth in the experiment with IGROV1 ovarian is 94.9%; with OVCAR-3 ovarian it was 110%; with HS 578T breast, 87.1%; in the experiment with NCI/ADR-RES ovarian, 105%; in the experiment with T-47D breast, 95.3%; in the experiment on BT-549 breast, 75.6%. The growth in the experiment on MDA-MB-435 melanoma is 108%; in the experiment with SW-620 colon, 108%; with MCF7 breast, 88.2%; in the experiment on HCT-116 colon, 85.2%; in the experiment with HCC-2998 colon it was 106%; in the experiment on KM12 colon it was 108%.
Turning to `C=C1CCC2C3(C)COC(c4ccco4)OC3CCC2(C)C1CC(Sc1ccccc1)C1=CCOC1=O` (stereo not given), the growth in the experiment on SR leukemia was 17.1%; in the experiment with RPMI-8226 leukemia, 3.83% (active); with OVCAR-8 ovarian it was 4.17% (active); in the experiment with OVCAR-5 ovarian, 60.9%; with OVCAR-4 ovarian it was 70.2%; in the experiment on SK-OV-3 ovarian, 141%. Besides, the growth in the experiment on IGROV1 ovarian is 69.2%; in the experiment on OVCAR-3 ovarian, 37%; in the experiment with HS 578T breast, 114%; with NCI/ADR-RES ovarian, -17.6% (active); in the experiment on T-47D breast, 77.3%; in the experiment with BT-549 breast, 5.74% (active). The growth is 54.1% in the experiment with MDA-MB-435 melanoma; 34.8% in the experiment with SW-620 colon; 23.1% in the experiment with MCF7 breast; 12% in the experiment with HCT-116 colon; 57% in the experiment with HCC-2998 colon; 71.9% in the experiment with KM12 colon. In the experiment with MDA-MB-468 breast, the growth is 17%.
Regarding `C#CCOc1cc(N(CC)CC)ccc1C(C(=O)NC(C)(C)C)N(C(=O)C1CCc2cc(F)ccc2O1)c1ccccc1Br` (stereo not given), the growth with SR leukemia is 47.6%; in the experiment on RPMI-8226 leukemia, 37.9%; in the experiment on OVCAR-8 ovarian it was 63.2%; in the experiment with OVCAR-5 ovarian it was 69%; in the experiment with OVCAR-4 ovarian it was 60.4%; in the experiment on SK-OV-3 ovarian, 72.1%. The growth in the experiment on IGROV1 ovarian was 90.9%; with OVCAR-3 ovarian, 81.6%; in the experiment on HS 578T breast it was 84.7%; with NCI/ADR-RES ovarian it was 63.3%; in the experiment on T-47D breast it was 55.6%; in the experiment with BT-549 breast, 63.7%. The growth in the experiment with MDA-MB-435 melanoma is 50.6%; with SW-620 colon it was 59.2%; in the experiment on MCF7 breast, 28.7%; in the experiment with HCT-116 colon, 27.5%; in the experiment on HCC-2998 colon, 93.5%; in the experiment on KM12 colon it was 40.4%.
Regarding `CC(=O)OCC1OC(OC2C(COC(C)=O)OC(n3cc(COc4ccc5ccc(=O)oc5c4)nn3)C(OC(C)=O)C2OC(C)=O)C(OC(C)=O)C(OC(C)=O)C1OC(C)=O` (stereo not given), the growth in the experiment with SR leukemia was 98.1%; in the experiment on RPMI-8226 leukemia, 97.3%; in the experiment with OVCAR-8 ovarian it was 106%; with OVCAR-5 ovarian, 112%; in the experiment with OVCAR-4 ovarian it was 115%; in the experiment on SK-OV-3 ovarian it was 109%. Moreover, the growth is 111% in the experiment with IGROV1 ovarian; 113% with OVCAR-3 ovarian; 89.2% in the experiment with HS 578T breast; 99.9% in the experiment on NCI/ADR-RES ovarian; 103% in the experiment on T-47D breast; 101% in the experiment on BT-549 breast. The growth is 101% in the experiment on MDA-MB-435 melanoma; 106% in the experiment on SW-620 colon; 90.9% in the experiment with MCF7 breast; 106% in the experiment on HCT-116 colon; 108% in the experiment on HCC-2998 colon; 103% with KM12 colon. Besides, in the experiment on MDA-MB-468 breast, the growth is 108%.
In the case of `Cc1cccc(-c2nc(Nc3ccc(C)c(S(N)(=O)=O)c3)c3ccccc3n2)c1`, the growth in the experiment on SR leukemia is 9.02% (active); in the experiment on RPMI-8226 leukemia it was 12.9%; in the experiment on OVCAR-8 ovarian, 32.8%; in the experiment with OVCAR-5 ovarian, 47.6%; with OVCAR-4 ovarian, 44.7%; with SK-OV-3 ovarian it was 103%. For the same molecule, the growth was 42.9% in the experiment on IGROV1 ovarian; 39.3% in the experiment on OVCAR-3 ovarian; 53.4% in the experiment on HS 578T breast; 18.7% in the experiment with NCI/ADR-RES ovarian; 29.1% in the experiment with T-47D breast; 75.6% in the experiment with BT-549 breast. Moreover, the growth in the experiment with MDA-MB-435 melanoma was 34.9%; in the experiment on SW-620 colon it was 23.7%; in the experiment on MCF7 breast it was 1.69% (active); in the experiment on HCT-116 colon it was 25.3%; in the experiment with HCC-2998 colon, -63.7% (active); with KM12 colon it was -24.8% (active). Moreover, the growth in the experiment on MDA-MB-468 breast is 13.4%.
As for `O=C(CCN1C(=O)/C(=C/c2ccc(F)cc2)SC1=S)N1CCOCC1`, the growth in the experiment on SR leukemia is 35%; in the experiment with RPMI-8226 leukemia it was 52.2%; in the experiment with OVCAR-8 ovarian it was 80.9%; in the experiment on OVCAR-5 ovarian it was 79.1%; in the experiment on OVCAR-4 ovarian, 55.5%; in the experiment on SK-OV-3 ovarian it was 91.5%. Besides, the growth is 85.6% with IGROV1 ovarian; 78.7% in the experiment on OVCAR-3 ovarian; 89% in the experiment with HS 578T breast; 78.2% with NCI/ADR-RES ovarian; 24.4% in the experiment with T-47D breast; 62.6% in the experiment with BT-549 breast. For the same molecule, the growth is 73.5% in the experiment on MDA-MB-435 melanoma; 61.9% with SW-620 colon; 48.1% with MCF7 breast; 55.5% in the experiment with HCT-116 colon; 113% in the experiment on HCC-2998 colon; 76% in the experiment on KM12 colon. Moreover, in the experiment with MDA-MB-468 breast, the growth is -11.2% (active).
